Active and inactive are the calls of the source. Unless noted, no rule for the calls is given here.
Legend:
[1] = A549 cell viability effects, profiling panel, calcein-AM fluorescence, 48 h, basal (AID 1162); conditions: higher = more signal; also: test concentration not given here
[2] = adipocyte viability effects, profiling panel, cell-based, 3T3-L1 adipocytes, calcein-AM fluorescence, 48 h, basal (AID 1163); conditions: 3T3-L1 adipocytes viability, higher = more signal; also: test concentration not given here
[3] = HepG2 cell viability effects, profiling panel, calcein-AM fluorescence, 48 h, basal (AID 1164); conditions: higher = more signal; also: test concentration not given here
[4] = MM1S cell viability effects, profiling panel, calcein-AM fluorescence, 48 h, basal (AID 1165); conditions: higher = more signal;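 also: viability of MM1S multiple myeloma cells under basal unstimulated conditions; test concentration not given here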
[5] = basal RPMI8226 viability, no added stimulus, profiling panel, cell-based, calcein-AM fluorescence, 48 h, PK04 Diversity Set (AID 1166); conditions: RPMI8226 myeloma viability, higher = more signal;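 also: cells grown under basal conditions without added stimulus; test concentration not given here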
[6] = basal HepG2 mitochondrial membrane potential changes, profiling panel, cell-based, JC-1 fluorescence, 24 h, 100 nL compound (AID 1167); conditions: higher = more signal; also: test concentration not given here
[7] = basal 3T3-L1 adipocyte mitochondrial potential changes, profiling panel, cell-based, JC-1 fluorescence, 3T3-L1 adipocytes, 24 h, 100 nL compound (AID 1168); conditions: JC-1 mitochondrial fluorescence, higher = more signal, called active from +8 up or from −8 down; also: test concentration not given here
[8] = basal RPMI8226 mitochondrial membrane potential changes, profiling panel, cell-based, JC-1 fluorescence, 24 h, 100 nL compound (AID 1169); conditions: RPMI8226 myeloma, JC-1 mitochondrial potential fluorescence, higher = more signal; also: test concentration not given here
[9] = basal MM1S mitochondrial membrane potential changes, profiling panel, cell-based, JC-1 fluorescence, 24 h, 100 nL compound (AID 1170); conditions: higher = more signal; also: test concentration not given here
[10] = A549 lung cancer cell viability effects, profiling panel, resazurin fluorescence, 24 h, PK04 Diversity Set (AID 1171); conditions: higher = more signal, called active from +8 up or from −8 down; also: test concentration not given here
[11] = HepG2 liver cancer cell viability effects, profiling panel, resazurin fluorescence, 24 h, PK04 Diversity Set (AID 1172); conditions: higher = more signal; also: test concentration not given here
[12] = basal S. cerevisiae growth modulation, no modifier, primary screen, OD600, strain BY4716, 24 h, basal condition (AID 1173); conditions: OD600, 24 h, higher = more signal, called active from +8 up or from −8 down
[13] = MM1S myeloma cell viability, profiling panel, resazurin fluorescence, basal, 24 h, PK04 Diversity Set (AID 1174); conditions: higher = more signal, called active from +8 up or from −8 down;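 also: MM1S multiple myeloma cell line; test concentration not given here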
[14] = target: Dihydroorotate dehydrogenase (quinone), mitochondrial (Plasmodium falciparum (isolate 3D7)) (UniProt Q08210); test: PfDHODH enzyme inhibitors, primary screen, biochemical, C-terminal His tag, absorbance 600 nm (AID 1175); conditions: DCIP absorbance 600 nm, higher = more signal, called active from +8 up or from −8 down;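 also: recombinant parasite enzyme with a five histidine tag at its C terminus; test concentration not given here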
Dihydroorotate dehydrogenase (quinone), mitochondrial (Plasmodium falciparum (isolate 3D7)), sequence (Q08210 whole entry, looked up): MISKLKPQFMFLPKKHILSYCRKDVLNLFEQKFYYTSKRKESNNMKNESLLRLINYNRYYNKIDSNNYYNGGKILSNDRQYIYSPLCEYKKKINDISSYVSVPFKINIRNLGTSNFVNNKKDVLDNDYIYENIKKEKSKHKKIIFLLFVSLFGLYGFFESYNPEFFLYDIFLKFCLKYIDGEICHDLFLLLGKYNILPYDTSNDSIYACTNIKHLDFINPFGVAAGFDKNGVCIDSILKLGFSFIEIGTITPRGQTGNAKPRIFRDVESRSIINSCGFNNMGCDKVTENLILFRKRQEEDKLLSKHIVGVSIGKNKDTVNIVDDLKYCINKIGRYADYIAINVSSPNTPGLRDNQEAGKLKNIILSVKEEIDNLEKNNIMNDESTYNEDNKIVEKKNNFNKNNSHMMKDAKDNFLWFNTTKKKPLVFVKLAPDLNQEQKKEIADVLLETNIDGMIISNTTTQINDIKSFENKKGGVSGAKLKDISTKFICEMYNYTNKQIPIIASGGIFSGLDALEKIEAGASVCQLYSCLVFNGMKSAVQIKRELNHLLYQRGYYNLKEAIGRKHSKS

[15] = P. aeruginosa biofilm formation inhibitors, primary screen, strain PAO1, LB-PBS medium, absorbance 600 nm (AID 1176); also: test concentration not given here; conditions: P. aeruginosa PAO1 growth/biofilm, A600, 12 h; higher = more signal
[16] = S. cerevisiae RM11-1a growth modifiers, primary screen, strain RM11-1a, OD600, basal, 24 h (AID 1177); conditions: OD600, 24 h, higher = more signal, called active from +8 up or from −8 down;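 also: cultures grown under basal conditions with no added stressor; test concentration not given here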
[17] = E. coli acrAB mutant growth effects, primary screen, E. coli filamentation inducers, strain DRC39, OD650, 24 h (AID 1178); conditions: higher = more signal, called active from +8 up or from −8 down;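 also: growth measured as culture turbidity by optical density at 650 nm; test concentration not given here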
[18] = E. coli acrAB mutant growth effects, primary screen, E. coli filamentation inducers, strain DRC39, OD650, 48 h (AID 1179);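 also: screen aims at cell division blockers that make cells filament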; conditions: E. coli DRC39 delta-acrAB growth, higher = more signal, called active from +8 up or from −8 down
[19] = RPMI8226 myeloma cell viability, profiling panel, resazurin fluorescence, basal, 24 h, PK04 Diversity Set (AID 1180); conditions: higher = more signal;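 also: RPMI8826 multiple myeloma cell line at 5000 cells per well; test concentration not given here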
[20] = target: E3 ubiquitin-protein ligase XIAP (Homo sapiens) (UniProt P98170); test: XIAP binders, primary screen, biophysical, small-molecule microarray, fluorescence 635 nm (AID 1181); conditions: small-molecule microarray binding, higher = more signal;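 also: score merges 667 nm emission and signal to noise over triplicate slides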
E3 ubiquitin-protein ligase XIAP (Homo sapiens), sequence (P98170 whole entry, looked up): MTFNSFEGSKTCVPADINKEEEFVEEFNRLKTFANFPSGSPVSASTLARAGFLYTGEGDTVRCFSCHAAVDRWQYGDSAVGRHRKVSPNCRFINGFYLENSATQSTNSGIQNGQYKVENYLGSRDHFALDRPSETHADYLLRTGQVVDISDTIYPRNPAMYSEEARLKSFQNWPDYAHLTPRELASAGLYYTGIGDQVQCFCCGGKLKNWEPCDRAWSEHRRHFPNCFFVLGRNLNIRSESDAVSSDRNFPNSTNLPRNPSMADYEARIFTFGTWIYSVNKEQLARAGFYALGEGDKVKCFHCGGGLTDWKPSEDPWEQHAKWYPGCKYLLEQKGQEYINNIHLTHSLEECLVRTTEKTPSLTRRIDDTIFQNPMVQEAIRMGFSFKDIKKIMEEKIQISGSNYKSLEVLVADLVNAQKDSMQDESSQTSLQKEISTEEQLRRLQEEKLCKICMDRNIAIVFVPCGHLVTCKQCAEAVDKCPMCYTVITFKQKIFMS

Row | SMILES | z-score [1] | z-score [2] | z-score [3] | z-score [4] | z-score [5] | z-score [6] | z-score [7] | z-score [8] | z-score [9] | z-score [10] | z-score [11] | z-score [12] | z-score [13] | composite z-score [14] | z-score [15] | z-score [16] | z-score [17] | z-score [18] | z-score [19] | composite z-score [20]
1 | CC(=O)O[C@H]1C2=CO[C@H](C)[C@H]3[C@H]4C5=C([C@H](O)[C@H]6O[C@H]6C5=O)[C@H](OC4C)[C@@]23C(=O)[C@@H]2O[C@@H]21 (stereo not given in full) | -1.7 | -0.827 | -3.46 | -3.43 | -3.37 | -3 | 0.12 (inactive) | -0.871 | -2.88 | -2.43 (inactive) | -1.75 | 0.0895 (inactive) | -4.88 (inactive) | -0.219 (inactive) | 1.09 (inactive) | -0.464 (inactive) | -0.262 (inactive) | -0.267 (inactive) | -3.5 | -0.266
2 | O=C1C2=CC[C@H]3C(=O)N(c4cccc(Oc5ccccc5)c4)C(=O)[C@H]3[C@H]2[C@H](O)[C@@H]2O[C@H]12 | -1.07 | -0.0208 | -3.98 | -3.09 | -3.84 | -0.778 | -0.298 (inactive) | -1.05 | -3.02 | -1.35 (inactive) | -1.02 | -1.72 (inactive) | -6.54 (inactive) | -1.2 (inactive) | -0.261 (inactive) | -0.0295 (inactive) | -0.392 (inactive) | -0.281 (inactive) | -3.76 | 0.0506
3 | C#CCCCON=C1C[C@@H](O)[C@@H](O)[C@@H]2[C@@H]3C(=O)N(CCC(=O)OCC)C(=O)[C@@H]3CC[C@H]12 | 0.278 | 0.73 | 0.249 | -0.0993 | 0.111 | 0.0972 | -0.367 (inactive) | 0.0174 | -1.36 | -1.11 (inactive) | -1.1 | -4.65 (inactive) | -0.307 (inactive) | -0.937 (inactive) | -0.191 (inactive) | -1.71 (inactive) | 0.0851 (inactive) | 0.1 (inactive) | -0.192 | -0.232
4 | CCOC(=O)CCN1C(=O)[C@H]2[C@H]3[C@H](O)[C@H](O)CC(=NNC(=O)OCc4ccccc4)[C@@H]3CC[C@H]2C1=O | -0.0996 | 0.902 | 0.554 | 0.457 | -0.359 | -0.398 | -0.773 (inactive) | 0.279 | -0.614 | -0.744 (inactive) | -0.921 | 0.192 (inactive) | -0.931 (inactive) | 0.203 (inactive) | -0.331 (inactive) | 0.116 (inactive) | 0.655 (inactive) | 0.84 (inactive) | -0.663 | 0.154
5 | C[C@@H](ON=C1[C@H]2CCn3c(=O)n(-c4ccccc4)c(=O)n3[C@H]2[C@H](O)[C@@H]2O[C@H]12)c1cn([C@@H]2COC[C@H]2O)nn1 | 0.0219 | -0.15 | 0.373 | -0.289 | -0.292 | -0.377 | -1.84 (inactive) | -0.0731 | -0.696 | 0.0264 (inactive) | -0.311 | 0.337 (inactive) | -0.739 (inactive) | -0.642 (inactive) | 0.523 (inactive) | -1.01 (inactive) | 0.0645 (inactive) | -0.317 (inactive) | -0.715 | -0.189
6 | CCOC(=O)[C@H](Cc1ccccc1)NC(=O)CCC1CC(OC(=O)NCc2ccc3c(c2)OCO3)CC2(CCCC(COC(=O)NCCC(C)C)O2)O1 (stereo not given in full) | 0.339 | 1.36 | -1.58 | -3.41 | -3.9 | 0.162 | -0.375 (inactive) | -0.212 | -1.32 | -0.149 (inactive) | -0.341 | -0.426 (inactive) | 0.812 (inactive) | 0.55 (inactive) | -1.17 (inactive) | 0.895 (inactive) | 0.308 (inactive) | 0.249 (inactive) | 0.75 | -0.0559
7 | CC(C)(C)N1C(=O)[C@H]2[C@H]3[C@H](O)[C@H](O)CC(=O)[C@H]3CC[C@H]2C1=O | -0.568 | 0.372 | 0.258 | -1 | -0.27 | 0.192 | -0.445 (inactive) | 0.651 | -0.512 | -0.644 (inactive) | -0.915 | -0.573 (inactive) | 0.319 (inactive) | 0.236 (inactive) | -0.908 (inactive) | 0.143 (inactive) | -0.403 (inactive) | -0.738 (inactive) | -0.383 | -0.0378
8 | CC(C)=CCCC(C)=CCON=C1C[C@@H](O)[C@@H](O)[C@@H]2[C@@H]3C(=O)N(C(C)(C)C)C(=O)[C@@H]3CC[C@H]12 | 0.0088 | 0.729 | -0.465 | 0.387 | -0.306 | -0.00723 | 0.111 (inactive) | -0.15 | 0.598 | -0.624 (inactive) | -0.369 | -0.352 (inactive) | -0.274 (inactive) | -0.108 (inactive) | 0.152 (inactive) | -0.264 (inactive) | 0.27 (inactive) | 0.612 (inactive) | -0.245 | -0.172
9 | COC(=O)CC=C[C@@H](C)[C@@H](C=NO[C@@H](C)c1cn([C@H](CO)Cc2ccccc2)nn1)OC | 0.52 | 1.03 | 0.656 | 0.354 | -0.609 | 0.341 | 1.08 (inactive) | 0.0532 | 0.723 | -0.493 (inactive) | -0.849 | -0.966 (inactive) | 0.104 (inactive) | -0.842 (inactive) | -0.418 (inactive) | -2.71 (inactive) | 0.24 (inactive) | -0.913 (inactive) | -0.514 | -0.139
